Source: PubChem BioAssay (NCI)
The panel holds about 83,000 compounds, 20% with a hit somewhere; the sample as a whole holds those more often.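 Treatment: one concentration, 48 hours, 96-well format. Scoring: percent growth, with anything below 10 considered active.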 The source made the active and inactive calls.

Legend:
Test in all cases: NCI-60 one-dose screen, 48 h (100 = growth as untreated, 0 = no growth, -100 = all killed)
Conditions in all cases: 10 µM unless noted
T-47D breast = test system: T-47D breast
BT-549 breast = test system: BT-549 breast
MDA-MB-435 melanoma = test system: MDA-MB-435 melanoma
SW-620 colon = test system: SW-620 colon
MCF7 breast = test system: MCF7 breast
HCT-116 colon = test system: HCT-116 colon
HCC-2998 colon = test system: HCC-2998 colon
KM12 colon = test system: KM12 colon

Measured: growth

CN(C)C(=O)Nc1nc2cc(Cl)c(Cl)cc2[nH]1
active: MDA-MB-435 melanoma -24.5% | HCT-116 colon 1.15% | KM12 colon 1.99%
inactive: T-47D breast 52.5% | BT-549 breast 39.5% | SW-620 colon 29.8% | MCF7 breast 15.4% | HCC-2998 colon 14.2%

C/C(=N\N=C1/SCC(=O)N1c1ccccc1)c1ccco1
inactive: T-47D breast 114% | BT-549 breast 127% | MDA-MB-435 melanoma 88.6% | SW-620 colon 109% | MCF7 breast 53.7% | HCT-116 colon 92.7% | HCC-2998 colon 109% | KM12 colon 103%

CN[C@@H](CCCNC(N)=NC/C=C(/C)CCC=C(C)C)C(=O)N(C)[C@@H](CCCNC(N)=NCC=C(C)C)C(=O)N[C@H](C)[C@H](OS(=O)(=O)O)c1ccc(OS(=O)(=O)O)c(COS(=O)(=O)O)c1
inactive: T-47D breast 98.1% | BT-549 breast 107% | MDA-MB-435 melanoma 113% | SW-620 colon 108% | MCF7 breast 97.7% | HCT-116 colon 101% | HCC-2998 colon 105% | KM12 colon 100%

ClC1c2ccccc2CCc2ccccc21
inactive: T-47D breast 74.6% | BT-549 breast 93.8% | MDA-MB-435 melanoma 110% | SW-620 colon 101% | MCF7 breast 92.1% | HCT-116 colon 72.7% | HCC-2998 colon 107% | KM12 colon 109%

O=[N+]([O-])c1ccc(NS(=O)(=O)c2cc(Cl)ccc2Cl)c2ccccc12
inactive: T-47D breast 56% | BT-549 breast 48% | MDA-MB-435 melanoma 52.3% | SW-620 colon 64.4% | MCF7 breast 46.4% | HCT-116 colon 45% | HCC-2998 colon 32.2% | KM12 colon 40.5%

COc1ccc(Cl)cc1NC(=O)c1cc2c(n1C)-c1nc(NC(=O)C(C)C)sc1CC2
inactive: T-47D breast 68.2% | BT-549 breast 53% | MDA-MB-435 melanoma 93.8% | SW-620 colon 90.5% | MCF7 breast 84.5% | HCT-116 colon 44.6% | HCC-2998 colon 122% | KM12 colon 92.7%

Cc1cccc(Cc2cnc(NC(=O)CCc3ccc(C)o3)s2)c1
active: BT-549 breast 5.79% | MDA-MB-435 melanoma -23.1%
inactive: T-47D breast 76.9% | SW-620 colon 30% | MCF7 breast 12.4% | HCT-116 colon 11.5% | HCC-2998 colon 23.7% | KM12 colon 12.6%

CCC1S/C(=N\N=C(/C)c2cc3ccccc3o2)N(c2ccccc2)C1=O (stereo not drawn)
inactive: T-47D breast 85.1% | BT-549 breast 234% | MDA-MB-435 melanoma 107% | SW-620 colon 106% | MCF7 breast 162% | HCT-116 colon 80.8% | HCC-2998 colon 113% | KM12 colon 114%

Nc1ncnc2c1c(C(F)(F)F)cn2[C@@H]1O[C@H](CO)[C@@H](O)[C@H]1O
active: T-47D breast -0.423% | BT-549 breast -10.2% | SW-620 colon 5.25% | MCF7 breast 7.41% | HCT-116 colon 8.38% | HCC-2998 colon 7.21% | KM12 colon 4.05%
inactive: MDA-MB-435 melanoma 12.3%

S=c1ssnc1-c1ccccn1
active: SW-620 colon 5.79% | HCT-116 colon 6.31%
inactive: T-47D breast 27.1% | BT-549 breast 49.5% | MDA-MB-435 melanoma 36% | MCF7 breast 27.4% | HCC-2998 colon 50.8% | KM12 colon 32.8%

CCOC(=O)NNc1nncc2ccccc12
inactive: T-47D breast 94.8% | BT-549 breast 113% | MDA-MB-435 melanoma 100% | SW-620 colon 104% | MCF7 breast 105% | HCT-116 colon 106% | HCC-2998 colon 103% | KM12 colon 101%

OC[C@@H](O)C(O[C@@H]1O[C@H](CO)[C@H](O)[C@H](O)[C@H]1O)[C@H](O)[C@@H](O)CO (stereo partly drawn)
inactive: T-47D breast 105% | BT-549 breast 107% | MDA-MB-435 melanoma 95.4% | SW-620 colon 102% | MCF7 breast 106% | HCT-116 colon 113% | HCC-2998 colon 95.6% | KM12 colon 103%

CS(=O)(=O)OCC(COS(C)(=O)=O)C(c1ccccc1)c1ccccc1
inactive: T-47D breast 100% | BT-549 breast 97.3% | MDA-MB-435 melanoma 105% | SW-620 colon 99.3% | MCF7 breast 101% | HCT-116 colon 95.9% | HCC-2998 colon 109% | KM12 colon 104%

COC(=O)c1oc2c(C(=O)/C=C/c3ccc(OC)cc3)c(OCCN3CCOCC3)ccc2c1C
inactive: T-47D breast 14% | MDA-MB-435 melanoma 20% | MCF7 breast 10.5% | HCC-2998 colon 23.7%
active: BT-549 breast -6.36% | SW-620 colon -96.8% | HCT-116 colon -73.9% | KM12 colon -10.1%

C=C(C)[C@@H]1C/C=C(\COC(=O)[C@H](OC(C)=O)C(NC(=O)c2ccccc2)c2ccccc2)CC[C@H]2O[C@]2(C)CC/C=C(\C)CC1 (stereo partly drawn)
inactive: T-47D breast 68.7% [5 µM] | BT-549 breast 68.5% [5 µM] | MDA-MB-435 melanoma 67% [5 µM] | SW-620 colon 94.8% [5 µM] | MCF7 breast 38.2% [5 µM] | HCT-116 colon 42.7% [5 µM] | HCC-2998 colon 75.5% [5 µM] | KM12 colon 69.1% [5 µM]

Cc1c(C(C)(C)C)cc(C(C)(C)C)c2c1CN(C)CO2
inactive: T-47D breast 104% | BT-549 breast 110% | MDA-MB-435 melanoma 113% | SW-620 colon 117% | MCF7 breast 99.8% | HCT-116 colon 104% | HCC-2998 colon 101% | KM12 colon 113%

COc1ccc(CNc2nc3ccccc3c3c(=O)c4ccccc4sc23)cc1OC
inactive: T-47D breast 93.5% | BT-549 breast 103% | MDA-MB-435 melanoma 91.7% | SW-620 colon 73.7% | MCF7 breast 73.9% | HCT-116 colon 68.8% | HCC-2998 colon 94% | KM12 colon 79.8%

Nc1nc(Cl)cc(NCc2ccc(CNc3cc(Cl)nc(N)n3)cc2)n1
inactive: T-47D breast 69.2% | BT-549 breast 72.6% | MDA-MB-435 melanoma 106% | SW-620 colon 87.4% | MCF7 breast 103% | HCT-116 colon 83.3% | HCC-2998 colon 101% | KM12 colon 99%

C=CC(C)(O)CCC1C(=C)CCC2C(C)(C)CCCC12C (stereo not drawn)
inactive: T-47D breast 99.4% | BT-549 breast 111% | MDA-MB-435 melanoma 107% | SW-620 colon 111% | MCF7 breast 92.7% | HCT-116 colon 107% | HCC-2998 colon 99.5% | KM12 colon 99.8%

CC1(C)N=C(N)N=C(N)N1c1ccc(F)c(C(F)(F)F)c1
inactive: T-47D breast 91.1% | BT-549 breast 61.5% | MDA-MB-435 melanoma 40.6% | SW-620 colon 30.2% | MCF7 breast 26.8% | HCT-116 colon 19.8% | HCC-2998 colon 34.3% | KM12 colon 27.2%

Cc1nccc2c3ccc(OCc4cn(-c5ccc(Br)cc5)nn4)cc3n(CCCc3ccccc3)c12
inactive: T-47D breast 104% | BT-549 breast 53.5% | MDA-MB-435 melanoma 18.7% | MCF7 breast 12.5% | HCT-116 colon 30.6% | HCC-2998 colon 35.6%
active: SW-620 colon 2.21% | KM12 colon 8.07%

CCCCNc1cc(C(=O)O)cc(S(N)(=O)=O)c1Oc1ccccc1
inactive: T-47D breast 103% | BT-549 breast 104% | MDA-MB-435 melanoma 99.3% | SW-620 colon 99.1% | MCF7 breast 111% | HCT-116 colon 110% | HCC-2998 colon 103% | KM12 colon 107%

c1ccc(-c2nc3sc(C(c4ccccc4)c4ccccc4)nn3c2-c2ccccc2)cc1
inactive: T-47D breast 92.6% | BT-549 breast 96% | MDA-MB-435 melanoma 98.9% | SW-620 colon 91.6% | MCF7 breast 90.8% | HCT-116 colon 84% | HCC-2998 colon 109% | KM12 colon 96.1%

Nc1ncnc2c1c(-c1ccc(Oc3ccccc3)cc1)nn2C[C@H]1SSC[C@H]1O
active: T-47D breast -20.6% | MDA-MB-435 melanoma -74.6% | MCF7 breast -53.9% | HCT-116 colon -69.3% | KM12 colon 9.93%
inactive: BT-549 breast 38.9% | SW-620 colon 69.2% | HCC-2998 colon 11.2%

CCCCCC/C=N/Nc1ccc([N+](=O)[O-])cn1
inactive: T-47D breast 88.4% | BT-549 breast 96.2% | MDA-MB-435 melanoma 101% | SW-620 colon 102% | MCF7 breast 90.7% | HCT-116 colon 84.7% | HCC-2998 colon 85.9% | KM12 colon 99.5%

O=C(O)c1ccc(-n2cc(/C=N/Nc3ccccc3F)c(-c3ccc(O)cc3)n2)cc1
inactive: T-47D breast 62.7% | BT-549 breast 80.3% | MDA-MB-435 melanoma 74.8% | SW-620 colon 61.8% | MCF7 breast 73.7% | HCT-116 colon 71.2% | HCC-2998 colon 86.4% | KM12 colon 57.9%

COc1ccc(NC(=O)Nc2ccc(-c3ccc(OC)c(OC)c3)nc2C)cc1
inactive: T-47D breast 60.4% | BT-549 breast 50.4% | MDA-MB-435 melanoma 65.2% | SW-620 colon 64.8% | MCF7 breast 65.1% | HCT-116 colon 49.4% | HCC-2998 colon 83.1% | KM12 colon 45.3%

Cc1ccc(Cn2cc(COc3ccc4c5ccnc(C)c5n(CCCc5ccccc5)c4c3)nn2)cc1
inactive: T-47D breast 89.9% | BT-549 breast 90.1% | MDA-MB-435 melanoma 106% | SW-620 colon 89.5% | MCF7 breast 86.2% | HCT-116 colon 60% | HCC-2998 colon 102% | KM12 colon 97.9%

CC(C(C(=O)N1CCCCC1)N1CCCCC1)N1CCCCC1 (stereo not drawn)
inactive: T-47D breast 107% | BT-549 breast 111% | MDA-MB-435 melanoma 109% | SW-620 colon 108% | MCF7 breast 104% | HCT-116 colon 97% | HCC-2998 colon 107% | KM12 colon 113%

O=c1nc(N2CCOCC2)oc2c(-c3cccc4ccccc34)cccc12
inactive: T-47D breast 79.7% | BT-549 breast 85.3% | MDA-MB-435 melanoma 101% | SW-620 colon 97.9% | MCF7 breast 89.8% | HCT-116 colon 96.7% | HCC-2998 colon 109% | KM12 colon 87.3%

Cc1cc(NCCN(C(C)C)C(C)C)nc(/N=C(\N)Nc2ccc(Cl)c(C(F)(F)F)c2)n1
active: T-47D breast -54.3% | BT-549 breast -64.6% | MDA-MB-435 melanoma -73.9% | SW-620 colon -89.7% | MCF7 breast -78.4% | HCT-116 colon -100% | HCC-2998 colon -96.7% | KM12 colon -92.6%
